Measurements: publication PMC5540273 (PLoS ONE, 2017)
Where two headings read alike, the source gives them in different places.

Experiments:
[1] = tested on: GRK4; conditions: concentration: 1 μM, replicates: in singlicate; n = 1
[2] = tested on: GRK7; conditions: concentration: 1 μM, replicates: in singlicate; n = 1
[3] = tested on: GSK3A; conditions: concentration: 1 μM, replicates: in singlicate; n = 1
[4] = tested on: GSK3B; conditions: n = 1
[5] = tested on: T1, HASPIN; conditions: concentration: 1 μM, replicates: in singlicate; n = 1
T1 construct: gene GSG2

[6] = tested on: HCK; conditions: concentration: 1 μM, replicates: in singlicate; n = 1
[7] = tested on: HIPK1; conditions: concentration: 1 μM, replicates: in singlicate; n = 1
[8] = tested on: HIPK2; conditions: concentration: 1 μM, replicates: in singlicate; n = 1
[9] = tested on: HIPK3; conditions: concentration: 1 μM, replicates: in singlicate; n = 1
[10] = tested on: HIPK4; conditions: concentration: 1 μM, replicates: in singlicate; n = 1
[11] = concentration: 1 μM, replicates: in singlicate
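Further: KINOMEscan kinase panel screen.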

Compound	%Inh [1]	%Inh [2]	%Inh [3]	%Inh [4, 11]	%Inh [5]	%Inh [6]	%Inh [7]	%Inh [8]	%Inh [9]	%Inh [10]	%Inh ([4]; 1 µM)
O=C(NCCNc1ccnc(Nc2ccc(F)cc2)n1)Nc1ccccc1F [GSK1379880]	0%	0%	2%	0%	0%	0%	0%	0%	19%	0%	–
O=C(Nc1cccc(-c2nn3ncccc3c2-c2ccnc(Nc3cccc(C(F)(F)F)c3)n2)c1)c1c(F)cccc1F [GSK299495]	2%	0%	0%	18%	2%	98.1%	0%	0%	1%	0%	–
Cc1cn2c(=O)cc(N3CCOCC3)nc2n1Cc1cccc(Cl)c1Cl [GSK2334006]	0%	0%	11%	13%	11%	16%	0%	0%	18%	6%	–
COc1ccc(S(=O)(=O)NC2CCN(c3cc(C)nc(Nc4cccc(C#N)c4)n3)CC2)cc1.O=C(O)C(F)(F)F [GSK1653539]	0%	0%	6%	0%	22%	0%	0%	0%	4%	0%	–
Cn1ccc2ncnc(Oc3ccc(NC(=O)Nc4ccncc4)c(Cl)c3)c21	19%	0%	29%	0%	28%	0%	17%	0%	0%	0%	–
O=C(c1ccc(-c2cc(-c3c[nH]nc3-c3ccccn3)ccn2)cc1)N1CCOCC1 [GW812171]	14%	0%	8%	7%	0%	36%	36%	0%	6%	7%	–
Fc1ccc(-c2nn3c(OCC(F)(F)F)cccc3c2-c2ccncc2)cc1 [GW514784]	0%	0%	10%	0%	67%	0%	0%	0%	5%	0%	–
Nc1nc(-c2ccc3c(N)n[nH]c3c2)cc(N2CCCC2)n1 [GSK2227430]	0%	0%	0%	0%	0%	0%	5%	0%	0%	0%	–
COc1ccc(CNC(=O)NC2CCN(c3ccnc(Nc4ccc(OC)cc4)n3)C2)cc1 (stereo not shown) [GSK1379727]	4%	0%	0%	0%	19%	0%	0%	40%	23%	0%	–
CCc1ccnc(/C=C/c2n[nH]c3cc(Sc4ccccc4C(=O)NC)ccc23)c1	2%	0%	2%	6%	11%	0%	3%	0%	6%	15%	–
c1ccc(-c2cc(-c3c[nH]nc3-c3ccccn3)ccn2)cc1 [GW576604]	0%	0%	11%	0%	16%	0%	0%	0%	15%	6%	–
NCC(NC(=O)c1cc(-c2cn[nH]c2)c(-c2ccnc3[nH]ccc23)s1)c1ccccc1.O=C(O)C(F)(F)F.O=C(O)C(F)(F)F (stereo not shown) [GSK1325775]	64%	51%	38%	48%	84%	0%	88%	96.7%	98.4%	94.8%	–
O=C1NC(=O)C(N2CCc3ccccc32)=C1c1cccc(Cl)c1 [SB-408010]	29%	5%	2%	–	0%	25%	27%	13%	7%	0%	27%
Nc1nccc(-c2c(-c3ccc(F)cc3)ncn2C2CCN(CC(F)(F)F)CC2)n1 [SB-236560]	10%	2%	0%	0%	36%	0%	27%	57%	0%	0%	–
NS(=O)(=O)CCc1cccc(Nc2nccc(-c3c(-c4cccc(NC(=O)c5c(F)cccc5F)c4)nn4ccccc34)n2)c1 [GSK336735]	43%	12%	20%	6%	0%	98.9%	0%	0%	8%	25%	–
O=c1cc(N2CCOCC2)nc2n(Cc3cccc(C(F)(F)F)c3)ccn12 [GSK2297543]	0%	0%	6%	3%	0%	0%	18%	0%	7%	1%	–
